{
  "source": "PubChem BioAssay AID651907",
  "about": "(Vanderbilt Specialized Chemistry Center, 2012)",
  "target": "Histone deacetylase 7 (Homo sapiens) (UniProt Q8WUI4)",
  "sequence (Q8WUI4 whole entry, looked up)": "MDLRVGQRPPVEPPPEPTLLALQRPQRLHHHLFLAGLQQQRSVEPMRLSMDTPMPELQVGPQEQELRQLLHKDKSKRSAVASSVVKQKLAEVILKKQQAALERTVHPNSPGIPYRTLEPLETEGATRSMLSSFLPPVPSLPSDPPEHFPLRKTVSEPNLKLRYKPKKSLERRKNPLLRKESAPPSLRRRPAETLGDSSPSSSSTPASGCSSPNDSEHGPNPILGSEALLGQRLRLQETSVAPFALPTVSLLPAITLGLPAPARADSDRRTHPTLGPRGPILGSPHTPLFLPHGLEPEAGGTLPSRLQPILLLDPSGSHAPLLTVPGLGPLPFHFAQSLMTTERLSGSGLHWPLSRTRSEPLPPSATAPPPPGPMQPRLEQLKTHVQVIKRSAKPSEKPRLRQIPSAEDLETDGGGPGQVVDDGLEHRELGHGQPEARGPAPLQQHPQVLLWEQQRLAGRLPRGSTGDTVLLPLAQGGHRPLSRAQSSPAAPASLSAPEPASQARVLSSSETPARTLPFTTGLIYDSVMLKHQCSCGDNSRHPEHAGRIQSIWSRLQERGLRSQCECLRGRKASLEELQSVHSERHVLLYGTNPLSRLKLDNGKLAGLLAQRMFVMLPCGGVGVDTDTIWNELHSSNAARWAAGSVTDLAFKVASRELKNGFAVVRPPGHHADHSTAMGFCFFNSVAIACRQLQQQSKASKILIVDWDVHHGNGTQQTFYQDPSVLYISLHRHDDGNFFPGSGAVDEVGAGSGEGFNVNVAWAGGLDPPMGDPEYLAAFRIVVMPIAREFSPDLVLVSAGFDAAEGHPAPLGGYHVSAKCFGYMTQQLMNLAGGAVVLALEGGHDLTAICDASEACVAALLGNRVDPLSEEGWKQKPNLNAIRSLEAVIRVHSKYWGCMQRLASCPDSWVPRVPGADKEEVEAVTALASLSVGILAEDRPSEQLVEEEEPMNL",
  "experiment": "inhibitors of recombinant human HDAC7 – biochemical, selectivity assay for E-cadherin restoration project, profiling panel (AID 651907)",
  "conditions": "recombinant HDAC7, fluorogenic class IIa substrate; series mostly up to 10 µM",
  "note": "Calls of active or inactive are those of the source. How the calls were made is not given here.",
  "data": [
    {"smiles": "O=C(NCCCNC(=O)c1ccc[nH]c1=O)c1cc(-c2ccccc2)on1", "values": [
      {"measurement": "outcome", "result": "inactive"}
    ]}
  ]
}
